# Bioassay records (PubChem)
# A selection: hits, their analogues and other compounds. The true share with any hit is near 7.3%.
# Tau FP inhib: inhibitors of human tau fibril formation. P10636. K18 P301L tau heparin fibrillization, Alexa594 FP, 6 h. Potency, µM (doses to about 57.7 µM), for inactives: top-dose activity, negative = inhibition, actives largely listed as inhibitors. 0.39% of 280,000 active. AID 1468; also: nearly all actives have a fitted effect of over 55% in size
# Target sequence (P10636 561-689 P618L limits assumed): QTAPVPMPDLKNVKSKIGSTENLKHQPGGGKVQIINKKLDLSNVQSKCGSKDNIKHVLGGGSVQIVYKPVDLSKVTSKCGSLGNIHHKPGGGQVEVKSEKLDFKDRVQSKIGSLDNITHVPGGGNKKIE
#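 FP of Alexa 594-tau after heparin (20 uM) induction. Substrate: human K18 P301L, 15 uM unlabeled, 0.24 uM labeled. Buffer 100 mM sodium acetate pH 7. 6 hr, 37 C.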
# VP16 counter: counter-screen for ROR gamma inhibitors: Gal4-VP16 reporter; Drosophila S2 Gal4-VP16 UAS-luciferase, luminescence, 20 h; Potency, µM (highest dose often 53.6 µM), for inactives: top-dose activity, negative = inhibition, usual class: inhibitors; 3.5% of 310,000 active; AID 2546;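 also: Gal4-VP16 expression switched on by copper sulfate through the metallothionein promoter; nearly all actives have a fitted effect of over 50% in size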
# RORgamma inh: blocks mouse ROR gamma transcriptional activity | Potency, µM (doses to about 53.6 µM), inactives show at the top dose activity change, negative = inhibition, actives largely listed as inhibitors | AID 2551 | 5.4% of 310,000 active | Drosophila S2 Gal4-RORgamma UAS-luciferase reporter, 20 h; also: nearly all actives have a fitted effect of over 60% in size
#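 Schneider cells (Drosophila), stable Gal4 DBD–ROR gamma + UAS-luc; 1 hr cmpd preincubation; Cu2+ induction 700 uM final; 20 hr ambient; luminescence.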
# Tau fluor counter: counter-screen for tau fibril formation inhibitors. Potency, µM (doses to about 57.7 µM), for inactives: at the top dose activity change, negative = decrease. tau K18 P301L Alexa594 fluorescence, heparin fibrillization. 0.93% of 280,000 active; also: nearly all actives have a fitted effect of over 55% in size
#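 Human tau K18 P301L (15 uM unlabeled, 0.24 uM Alexa 594-labeled) in 100 mM sodium acetate pH 7 with 20 uM heparin, 6 hr at 37 C. ThT 30 uM added, 1 hr ambient; Alexa 594 FP and total fluorescence read at 555/632 nm.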
# Tau ThT inhib: inhibitors of human tau fibril formation, thioflavin T binding; Potency, µM (titrated, usually from 57.4 µM), for the others: at the highest dose activity, negative = inhibition, usual class: inhibitors; recombinant tau K18 P301L (four-repeat tau fragment), heparin-induced fibrillization, ThT fluorescence; 2.1% of 270,000 active; also: nearly all actives have a fitted effect of over 55% in size
#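 Tau K18 P301L fragment (15 uM unlabeled plus 0.24 uM Alexa 594-labeled) in 100 mM sodium acetate pH 7 with compound, fibrillization induced by 20 uM heparin for 6 hr at 37 C. Thioflavin T (30 uM) added, fluorescence read after 1 hr (ex 450, em 510 nm).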
# * marks the source's active call; other numbers are inactive results; ? = inconclusive; nt = no result shown; [ ] = dose if it differs, or a comment. Calls follow the shape of the dose curve; as a rule, active = well fitted curve in the direction sought with a large enough effect; inconclusive = small, poorly fitted or top-dose-only effect, or another doubt; inactive = no such curve, though single readings can be large; an effect the other way counts as inactive or inconclusive. % is scaled to controls: 0 for no effect and ±100 for the full control effect; potency is read from the fitted curve at half-maximal effect.
SMILES,Tau FP inhib,VP16 counter,RORgamma inh,Tau fluor counter,Tau ThT inhib
CC(C)(C)CC(=O)NC(=S)NCCc1ccccc1,-7%,10µM*,7.1µM*,-17%,-13%
Cc1nc2cc(NC(=O)c3ccc(Br)s3)ccc2s1,nt,?,5µM*,nt,nt
CNC(=O)c1sc2ncccc2c1-n1cccc1,-1%,nt,nt,-6%,1%
CC(=O)c1ccc(NC(=S)NN2C(C)CCCC2C)cc1 (configuration not stated),1%,?,8.9µM*,-2%,-2%
CCOC(=O)c1nnc(-c2ccccc2)nc1Sc1c(Cl)cccc1Cl,-6%,18µM*,-28%,?,11µM*
CCOc1ccc(N(C(=O)c2ccccc2Cl)C2=NC(C)(C)CS2)cc1,-2%,-16%,3.2µM*,-11%,-10%
COc1ccc(NCc2cccn2-c2nnc(N3CCOCC3)s2)cc1OC,4%,nt,nt,-7%,-14%
O=C(N/N=C/c1ccncc1)c1ccc(OCc2ccccc2)cc1,-5%,7%,0%,-19%,?
O=C1C2CCCN2C(c2ccc(F)cc2)N1c1nccs1 (configuration not stated),-11%,-2%,?,-4%,?
O=C1/C(=C\c2cccnc2)SC(=S)N1C1CCS(=O)(=O)C1 (configuration not stated),-2%,?,6.3µM*,-2%,?
Cc1[nH]c(=S)c(C#N)c(C)c1Cc1ccccc1,1%,8.9µM*,3.5µM*,10%,7%
COC(=O)C1=C(C(=O)OC)[C@@H]2N(C)c3ccc(OC)cc3[C@@]23C[C@@H](C(=O)OC)N(S(=O)(=O)c2ccc(Br)cc2)C3=N1,9%[11.6 µM],nt,nt,-18%[11.6 µM],-2%[11.5 µM]
COc1ccc(OC)c(NC(=O)CSc2cn(CC(=O)N3CCOCC3)c3ccccc23)c1,1%,nt,nt,-10%,-6%
O=C(Nc1ccc(N=Nc2ccccc2)c(NC(=O)C2CCCO2)c1)C1CCCO1 (configuration not stated),-2%,3%,19%,-27%,14µM*
O=C(Nc1cc(Sc2ccccn2)cc([N+](=O)[O-])c1)c1cccc(Cl)c1,3%,?,-3%,3%,5%
CC1C/C(=C/c2ccncc2)C(=O)/C(=C/c2ccncc2)C1 (configuration not stated),?,2.8µM*,7.1µM*,-22%,8.9µM*
Cc1cccc([C@H]2[C@@H]3C=CCC[C@@H]3C(=O)N2Cc2ccccc2)c1,8%[81.3 µM],-4%,20%,-5%[81.3 µM],-9%[81.4 µM]
COc1cccc(-c2csc(N3CCN(C(=S)NCC(C)C)CC3)n2)c1,nt,0%,?,nt,nt
S=C(Nc1ccc(N2CCOCC2)cc1)Nc1ccc2nc(-c3ccco3)c(-c3ccco3)nc2c1,?,-1%,0%,7.9µM*[quencher],2.2µM*
Cc1ccc(S(=O)(=O)N2CCCCC2C(=O)N2CCN(C)CC2)cc1 (configuration not stated),?,15%,10%,-21%,16µM*
Nc1c(-c2nc(-c3cccs3)no2)nnn1-c1ccccc1Cl,-12%,nt,nt,3%,3%
Cc1oc2cc3oc(=O)c(CCC(=O)NCCC(=O)O)c(C)c3cc2c1C,nt,-12%,-7%,nt,nt
O=C(O)CCSc1ccccn1,-3%,-4%,-9%,3%,-12%
COc1ccc(N=Nc2cc(C)ccc2O)cc1,11%,?,?,?,16µM*
CN1CCc2nc(NC(=O)c3cccc(S(=O)(=O)N4CCc5ccccc54)c3)sc2C1,-3%,-18%,?,-25%,-17%
Cc1cc2n(n1)SC(Nc1ccc(F)cc1)N2 (configuration not stated),3%,?,?,-4%,-1%
COc1ccc(/C=N/NC(=O)c2c(Br)cnn2C)c2ccccc12,nt,2.8µM*,20µM*,nt,nt
C=NCc1cc2c(OC[C@@H](O)CNC(C)(C)C)cccc2[nH]1,-1%,nt,nt,-6%,-7%
Cc1ccc(/C=C/C(=O)c2nc3ccccc3[nH]2)cc1,18%,?,6.3µM*,-3%,?
CC(C)(C)NC(=S)NC(=O)C12CCC3CC(CC(C3)C1)C2,-2%,0%,0.71µM*,-4%,-1%
